Drawing on article PMC12820563, “FoxP3 forms a head-to-head dimer in vivo and stabilizes its multimerization on adjacent microsatellites”, this text covers binding signal for 31 sequences.

The full ranking holds about 16,000 sequences; the median of “rpm ratio (pull-down/input)” is about 0.5, and the highest 2% start at about 5.5. Shown is part of a subset that was picked to be rich in the highest values.

This assay addresses T1, MBP-FoxP3dN (Mus musculus, UniProt Q99JB6 188-423).
T1 sequence: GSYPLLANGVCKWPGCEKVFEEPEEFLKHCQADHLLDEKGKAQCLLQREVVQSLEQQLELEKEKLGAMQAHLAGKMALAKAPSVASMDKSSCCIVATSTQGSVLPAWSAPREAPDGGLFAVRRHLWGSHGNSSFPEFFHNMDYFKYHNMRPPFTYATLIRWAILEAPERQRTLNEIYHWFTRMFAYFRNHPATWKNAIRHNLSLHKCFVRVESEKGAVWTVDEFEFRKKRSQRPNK
Nature of the assay: PD-seq (MBP pull-down with sequencing); 20 mM Tris-HCl pH 7.5, 100 mM NaCl, 1.5 mM MgCl2, 0.4 uM protein, 0.1 uM dsDNA library, 30 min, room temperature, amylose pull-down; high values mean tight binding. The settings on record: protein: recombinant; tags: His6-MBP; chain copies: 2; dsDNA, one strand shown. In a few lines: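 In Tris pH 7.5 buffer with NaCl and MgCl2, 0.4 µM His6-MBP-tagged mouse FoxP3 or FoxP1 fragment lacking the N-terminus, from E. coli, met 0.1 µM Klenow-filled double-stranded degenerate DNA library for 30 min at room temperature. Three washes on amylose resin followed capture of the complexes, then proteinase K release of DNA, PCR barcoding and Illumina sequencing. Binding is taken as pooled-replicate reads-per-million enrichment of pull-down relative to input.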
With “GATGATTGTTCTCCCAGCTGATGAATTTCGTGAATCGAGTAAACAAATTTTCCTAATCTTTCTGTTCAAGCGCCATCTAC”, the binding signal is 0.281 RPM ratio (pull-down/input).

On to “GATGATTGTTCTCCCAGCTGATGAATTAGGTTGGTCGAGTAAACAAATTTTCCTAATCTTTCTGTTCAAGCGCCATCTAC”, for which the binding signal was 1.62 RPM ratio (pull-down/input). As to “GATGATTGTTCTCCCAGCTGATGAATTGTATCTGTCGAGTAAACAAATTTTCCTAATCTTTCTGTTCAAGCGCCATCTAC”, the binding signal is 1.2 RPM ratio (pull-down/input). As to “GATGATTGTTCTCCCAGCTGATGAATTTGTCGGTTCGAGTAAACAAATTTTCCTAATCTTTCTGTTCAAGCGCCATCTAC”, the binding signal was 3.1 RPM ratio (pull-down/input).

For “GATGATTGTTCTCCCAGCTGATGAATTTGGTTAGTCGAGTAAACAAATTTTCCTAATCTTTCTGTTCAAGCGCCATCTAC”, the binding signal is 2.03 RPM ratio (pull-down/input). As for “GATGATTGTTCTCCCAGCTGATGAATTGTTTACTTCGAGTAAACAAATTTTCCTAATCTTTCTGTTCAAGCGCCATCTAC”, the figure is 7.35 RPM ratio (pull-down/input). As for “GATGATTGTTCTCCCAGCTGATGAATTGCATCTCTCGAGTAAACAAATTTTCCTAATCTTTCTGTTCAAGCGCCATCTAC”, the binding signal was 4.07 RPM ratio (pull-down/input).

“GATGATTGTTCTCCCAGCTGATGAATTCTTTGCGTCGAGTAAACAAATTTTCCTAATCTTTCTGTTCAAGCGCCATCTAC”: the binding signal is 0.489 RPM ratio (pull-down/input). With “GATGATTGTTCTCCCAGCTGATGAATTGCGCATTTCGAGTAAACAAATTTTCCTAATCTTTCTGTTCAAGCGCCATCTAC”, the binding signal is 8.05 RPM ratio (pull-down/input).

“GATGATTGTTCTCCCAGCTGATGAATTTGTATGTTCGAGTAAACAAATTTTCCTAATCTTTCTGTTCAAGCGCCATCTAC”: the binding signal is 6.63 RPM ratio (pull-down/input). For “GATGATTGTTCTCCCAGCTGATGAATTATCAAACTCGAGTAAACAAATTTTCCTAATCTTTCTGTTCAAGCGCCATCTAC”, the binding signal is 0.363 RPM ratio (pull-down/input). Take “GATGATTGTTCTCCCAGCTGATGAATTTGTTATCTCGAGTAAACAAATTTTCCTAATCTTTCTGTTCAAGCGCCATCTAC”: the binding signal was 7.03 RPM ratio (pull-down/input). As for “GATGATTGTTCTCCCAGCTGATGAATTCACAGCATCGAGTAAACAAATTTTCCTAATCTTTCTGTTCAAGCGCCATCTAC”, the binding signal is 0.801 RPM ratio (pull-down/input). In the case of “GATGATTGTTCTCCCAGCTGATGAATTGAATAGCTCGAGTAAACAAATTTTCCTAATCTTTCTGTTCAAGCGCCATCTAC” it was 0.346 RPM ratio (pull-down/input). On to “GATGATTGTTCTCCCAGCTGATGAATTTAGTAAATCGAGTAAACAAATTTTCCTAATCTTTCTGTTCAAGCGCCATCTAC”, for which the binding signal is 0.439 RPM ratio (pull-down/input). Turning to “GATGATTGTTCTCCCAGCTGATGAATTGAATTGATCGAGTAAACAAATTTTCCTAATCTTTCTGTTCAAGCGCCATCTAC”, the binding signal was 0.917 RPM ratio (pull-down/input). For “GATGATTGTTCTCCCAGCTGATGAATTGTAGCCATCGAGTAAACAAATTTTCCTAATCTTTCTGTTCAAGCGCCATCTAC”, the binding signal is 1.99 RPM ratio (pull-down/input). In the case of “GATGATTGTTCTCCCAGCTGATGAATTGGCGAATTCGAGTAAACAAATTTTCCTAATCTTTCTGTTCAAGCGCCATCTAC” it was 0.898 RPM ratio (pull-down/input); in that of “GATGATTGTTCTCCCAGCTGATGAATTTTGGCTCTCGAGTAAACAAATTTTCCTAATCTTTCTGTTCAAGCGCCATCTAC”, 0.475 RPM ratio (pull-down/input). For “GATGATTGTTCTCCCAGCTGATGAATTTGTACTCTCGAGTAAACAAATTTTCCTAATCTTTCTGTTCAAGCGCCATCTAC”, the binding signal is 2.81 RPM ratio (pull-down/input). For the sequence “GATGATTGTTCTCCCAGCTGATGAATTCGGCATTTCGAGTAAACAAATTTTCCTAATCTTTCTGTTCAAGCGCCATCTAC”, the binding signal is 5.91 RPM ratio (pull-down/input).

On to “GATGATTGTTCTCCCAGCTGATGAATTGTCCTCCTCGAGTAAACAAATTTTCCTAATCTTTCTGTTCAAGCGCCATCTAC”, for which the binding signal is 0.37 RPM ratio (pull-down/input).

Turning to “GATGATTGTTCTCCCAGCTGATGAATTACCCTGATCGAGTAAACAAATTTTCCTAATCTTTCTGTTCAAGCGCCATCTAC”, the binding signal is 0.253 RPM ratio (pull-down/input). As for “GATGATTGTTCTCCCAGCTGATGAATTGCGTCATTCGAGTAAACAAATTTTCCTAATCTTTCTGTTCAAGCGCCATCTAC”, the figure is 2.09 RPM ratio (pull-down/input). With “GATGATTGTTCTCCCAGCTGATGAATTGCGCCTCTCGAGTAAACAAATTTTCCTAATCTTTCTGTTCAAGCGCCATCTAC”, the binding signal is 7.17 RPM ratio (pull-down/input). Take “GATGATTGTTCTCCCAGCTGATGAATTACGTGGGTCGAGTAAACAAATTTTCCTAATCTTTCTGTTCAAGCGCCATCTAC”: the binding signal is 0.527 RPM ratio (pull-down/input). In the case of “GATGATTGTTCTCCCAGCTGATGAATTAGGCGCCTCGAGTAAACAAATTTTCCTAATCTTTCTGTTCAAGCGCCATCTAC” it was 1.35 RPM ratio (pull-down/input). Regarding “GATGATTGTTCTCCCAGCTGATGAATTAGACCAGTCGAGTAAACAAATTTTCCTAATCTTTCTGTTCAAGCGCCATCTAC”, the binding signal is 0.233 RPM ratio (pull-down/input). For “GATGATTGTTCTCCCAGCTGATGAATTGCTTTCATCGAGTAAACAAATTTTCCTAATCTTTCTGTTCAAGCGCCATCTAC”, the binding signal was 1.04 RPM ratio (pull-down/input). In the case of “GATGATTGTTCTCCCAGCTGATGAATTGTGTTATTCGAGTAAACAAATTTTCCTAATCTTTCTGTTCAAGCGCCATCTAC”, the binding signal was 7.88 RPM ratio (pull-down/input). On to “GATGATTGTTCTCCCAGCTGATGAATTCACTCAATCGAGTAAACAAATTTTCCTAATCTTTCTGTTCAAGCGCCATCTAC”, for which the binding signal was 0.294 RPM ratio (pull-down/input).
